Source: PubChem BioAssay
FBPA coupling cs = counter-screen for Giardia aldolase inhibitors: coupling enzyme system. coupling enzyme system counterscreen, AmpLite Red fluorescence. 290,000 compounds, 0.67% hits. activity change, negative = inhibition, % at 58.2 µM, hits read low; in the data active means activity change below about -30%
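Fluorescence at 525 nm excitation and 598 nm emission measured inhibition of the coupled detection system without aldolase. Compounds (at 57.5 uM final) were preincubated 10 min at room temperature with coupling enzyme reagent before a 20 min substrate/AmpLite Red step.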
Sfp PPTase inh = blocks B. subtilis Sfp PPTase activity; Potency, µM, for inactives: largest response in the series, negative = inhibition, actives largely listed as inhibitors; Q9F4F7; 310,000 compounds, 3.5% hits; Biochemical Sfp PPTase activity, qHTS;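 further: the enzyme is Sfp with the accession as filed and its product quenches rhodamine fluorescence; potency means the concentration at half of the fitted maximal effect; 0% = enzyme reaction without inhibitor and -100% = no enzyme wells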
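Compounds were incubated with enzyme (final 15 nM) for 15 min at room temperature before substrate addition started the reaction. Fluorescence at 525 nm excitation, 598 nm emission was recorded immediately and after 30 minutes.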
Tau FP inhib = blocks human tau fibril formation measured by polarization; 280,000 compounds, 0.39% hits; K18 P301L tau heparin fibrillization, Alexa594 FP, 6 h; P10636; AID 1468; Potency, µM (titrated, usually from 57.7 µM), without a hit: at the highest dose activity, negative = inhibition, usual class: inhibitors; further: potency means the concentration at half of the fitted maximal effect; nearly all actives have a fitted effect of over 55% in size
Target sequence (P10636 561-689 P618L limits assumed): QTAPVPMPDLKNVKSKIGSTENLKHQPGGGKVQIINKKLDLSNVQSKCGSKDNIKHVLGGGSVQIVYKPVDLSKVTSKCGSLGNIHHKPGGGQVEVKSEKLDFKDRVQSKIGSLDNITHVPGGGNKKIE
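Compound effects on tau fibrillization are measured by Alexa 594 fluorescence polarization (ex 555, em 632 nm). K18 P301L tau is used at 15 uM with 0.24 uM labeled tracer, and 20 uM heparin induces aggregation over 6 hr at 37 C.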
Tau fluor cs = counter-screen for tau fibril formation inhibitors; Potency, µM (doses to about 57.7 µM), inactives show at the top dose activity change, negative = decrease; 280,000 compounds, 0.93% hits; tau K18 P301L Alexa594 fluorescence, heparin fibrillization; further: potency means the concentration at half of the fitted maximal effect; nearly all actives have a fitted effect of over 55% in size
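Human tau K18 P301L (15 uM unlabeled, 0.24 uM Alexa 594-labeled) in 100 mM sodium acetate pH 7 with 20 uM heparin, 6 hr at 37 C. ThT 30 uM added, 1 hr ambient; Alexa 594 FP and total fluorescence read at 555/632 nm.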
Tau fibril ThT = tau fibrillization inhibition (ThT binding); P10636; Potency, µM (titrated, usually from 57.4 µM), inactives show at the highest dose activity, negative = inhibition, most hits filed as inhibitors; 270,000 compounds, 2.1% hits; recombinant tau K18 P301L (four-repeat tau fragment), heparin-induced fibrillization, ThT fluorescence; further: potency means the concentration at half of the fitted maximal effect; nearly all actives have a fitted effect of over 55% in size
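In this qHTS, human K18 P301L tau is incubated with compound and heparin for 6 hr at 37 C, and Thioflavin T fluorescence then reports fibril load.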
* = called active by the depositor; [ ] = remark or other dose. A selection: hits, their analogues and other compounds. The true share with any hit is near 5.2%. Unless noted, the call rests on the fitted dose curve; in most records, active means well fitted curve in the direction sought with a large enough effect; inconclusive means small, poorly fitted or top-dose-only effect, or another doubt; inactive means no such curve, though single readings can be large; an effect the other way counts as inactive or inconclusive. Unless noted, on the % scale 0 is the no-effect control and ±100 the full control effect.

For COc1ccc(NC(=O)/C(Cl)=C(/Cl)S(=O)(=O)Cc2ccc(C)cc2)cn1 the results were FBPA coupling cs 1, Sfp PPTase inh -3%, Tau FP inhib inconclusive, Tau fluor cs -25% and Tau fibril ThT 8.9µM*.
Screening O=C(Nc1nnc(S(=O)(=O)N2CCCCC2)s1)c1ccc(F)cc1 returned Tau FP inhib 17%, Tau fluor cs inconclusive and Tau fibril ThT 4.5µM*.
CC(C)[C@@H](CC(=O)N[C@@H]1CCCC[C@H]1C(=O)N[C@H](CC(=O)N[C@@H](CCC(=O)O)CC(=O)O)Cc1c[nH]c2ccccc12)NC(=O)C[C@H](Cc1ccccc1)NC(=O)[C@@H]1CCCC[C@H]1N was read as FBPA coupling cs -1, Sfp PPTase inh -7%, Tau FP inhib 8%, Tau fluor cs -5% and Tau fibril ThT -9%.
For CCc1ccc(S(=O)(=O)Nc2ccc3[nH]c(=O)sc3c2)cc1 the results were Tau FP inhib -14%, Tau fluor cs inconclusive and Tau fibril ThT 6%.
Screening CN[C@@H](CCCN=C(N)N)C(=O)N[C@@H](CCCCN)C(=O)N1CCC[C@H]1C(=O)N[C@@H](Cc1c[nH]c2ccccc12)C(=O)N[C@H](C(=O)N[C@H](CC(C)C)C(=O)O)C(C)(C)C returned FBPA coupling cs 0 and Sfp PPTase inh 1%.
`COc1cc(/C=N/n2c(COc3ccccc3)n[nH]c2=S)cc(Br)c1O` gave FBPA coupling cs 4 and Sfp PPTase inh inconclusive.
`COc1ccc(C2CC(O)(c3ccccc3)Oc3c(C)ccc(C(C)C)c32)cc1` (stereo not drawn) gave FBPA coupling cs -3 and Sfp PPTase inh 27%.
CCOc1ccc(NC(=S)Nc2ccc(Br)cc2Cl)cc1 was read as FBPA coupling cs -1, Sfp PPTase inh 40µM*, Tau FP inhib 5%, Tau fluor cs -24% and Tau fibril ThT inconclusive.
For Cc1cccc(CNc2ccnc(-c3ccc(C(=O)N(C)C)cc3)n2)c1 the results were FBPA coupling cs 0, Sfp PPTase inh -25%, Tau FP inhib -15%, Tau fluor cs -13% and Tau fibril ThT -7%.
For Nc1ccc(-c2cc(-c3cccc(N)c3)nc(-c3ccccc3)n2)cc1 the results were FBPA coupling cs -1, Sfp PPTase inh -3%, Tau FP inhib 1%, Tau fluor cs 3.5µM*[quencher] and Tau fibril ThT inconclusive.
Screening Cc1csc(N)n1 returned FBPA coupling cs 1, Sfp PPTase inh inconclusive, Tau FP inhib -13%, Tau fluor cs -8% and Tau fibril ThT -12%.
`[O-]/C(=C(\C(=S)Nc1cccc2ccccc12)[n+]1ccccc1)c1ccc(Cl)s1` gave FBPA coupling cs -39*, Sfp PPTase inh -28%, Tau FP inhib 5%, Tau fluor cs 8% and Tau fibril ThT 7%.
C[C@@H](O)CNC(C)(C)CC(=O)N[C@@H]1CCc2ccccc2N(Cc2ccc(-c3ccccc3-c3nn[nH]n3)cc2)C1=O was read as FBPA coupling cs 5, Sfp PPTase inh 3%, Tau FP inhib -11%, Tau fluor cs -15% and Tau fibril ThT -16%.
Screening CC(C)CN1C(=O)/C(=C/c2ccco2)NC1=S returned FBPA coupling cs -10, Sfp PPTase inh 35µM*, Tau FP inhib inconclusive, Tau fluor cs -19% and Tau fibril ThT inconclusive.
Screening O=C(Cn1nc(-c2ccccc2)c2cnc3ccccc3c21)Nc1ccccc1 returned Tau FP inhib -9%, Tau fluor cs -4% and Tau fibril ThT 5%.
Screening Cc1cccc(N2C(=O)/C(=C/c3cccnc3)SC2=S)c1 returned FBPA coupling cs 3, Sfp PPTase inh 14%, Tau FP inhib 8%, Tau fluor cs -6% and Tau fibril ThT inconclusive.
For O=S(=O)(c1ccc(N2CCOCC2)c(Cl)c1)N1CCOCC1 the results were FBPA coupling cs 0 and Sfp PPTase inh 13%.
For O=C(Nc1nc2ccccc2s1)c1cc(-c2ccco2)nc2ccccc12 the results were FBPA coupling cs -1, Sfp PPTase inh 45µM*, Tau FP inhib -3%, Tau fluor cs -29% and Tau fibril ThT inconclusive.
`C=CCNC(=O)c1nc2ccccc2s1` gave FBPA coupling cs -1, Sfp PPTase inh -8%, Tau FP inhib 10%, Tau fluor cs 16% and Tau fibril ThT 21%.
`COc1cc(/C=C2\S/C(=N/S(=O)(=O)c3ccccc3)NC2=O)c([N+](=O)[O-])cc1OC` gave FBPA coupling cs 0, Sfp PPTase inh inconclusive, Tau FP inhib inconclusive, Tau fluor cs inconclusive and Tau fibril ThT 14µM*.
Screening OC[C@@H](O)[C@H](O)C(/C=N/Nc1ccccc1)=N\Nc1ccccc1 returned FBPA coupling cs -6, Sfp PPTase inh inconclusive, Tau FP inhib -13%, Tau fluor cs inconclusive and Tau fibril ThT 28µM*.
COCCNC(=O)CSc1nnc(NC(=O)C2CC(=O)N(c3ccccc3OC)C2)s1 (stereo not drawn) was read as Sfp PPTase inh 50µM*.
Screening [O-]c1c[n+](-c2ccc(-[n+]3cc([O-])on3)cc2)no1 returned FBPA coupling cs -24, Sfp PPTase inh 56µM*, Tau FP inhib 5%, Tau fluor cs -14% and Tau fibril ThT inconclusive.
For COc1ccc(Oc2ncc3nc(CCc4ccccc4)c(=O)n(C4CC4)c3n2)cc1 the results were FBPA coupling cs -2 and Sfp PPTase inh -8%.
`Cc1cccc(-n2c(=O)c3ccccc3n(Cc3ccc(F)cc3)c2=O)c1` gave Tau FP inhib 2%, Tau fluor cs -14% and Tau fibril ThT -7%.
Cc1nc2c(-c3ccccc3)c(C)nn2c(C)c1CCC(=O)NCc1ccc(F)cc1 was read as Tau FP inhib -11%, Tau fluor cs -11% and Tau fibril ThT 1%.
For COc1ccc2c(c1)CC/C(=C\Nc1ccc3c(c1)OCO3)C2=O the results were FBPA coupling cs -49*, Sfp PPTase inh 22µM*, Tau FP inhib inconclusive, Tau fluor cs 14µM*[quencher] and Tau fibril ThT 1.3µM*.
Cc1ccc(-n2nc(C(=O)N3CCCCC3)c(=O)n(C)c2=O)cc1 was read as Tau FP inhib -7%, Tau fluor cs -3% and Tau fibril ThT -1%.
`Cc1cc(C)c(NC(=O)Cn2c(=O)n(CC(=O)NCc3ccccc3Cl)c(=O)c3sccc32)c(C)c1` gave Tau FP inhib inconclusive, Tau fluor cs 13% and Tau fibril ThT inconclusive.
For N#Cc1c(NC(=S)NC(=O)c2ccccc2)sc2c1CCN(CCc1ccccc1)C2 the results were FBPA coupling cs -2, Sfp PPTase inh 56µM*, Tau FP inhib -3%, Tau fluor cs -18% and Tau fibril ThT inconclusive.
For Cc1ccc(C2=NN(C(=O)CSc3nc4ncc(Cl)cc4[nH]3)C(c3ccco3)C2)cc1 (stereo not drawn) the results were FBPA coupling cs 3, Sfp PPTase inh 45µM*, Tau FP inhib -10%, Tau fluor cs -19% and Tau fibril ThT inconclusive.
